Consider 40 compounds from PubChem BioAssay.

A number with no mark means an inactive call.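 The calls were made as follows, unless noted: active = fluorescence slope after compound addition differing from the mean of all screened samples at 99.7% confidence, in either direction; inactive = the rest.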

Chain of Alpha-2C adrenergic receptor (Homo sapiens) (P18825 whole entry, looked up): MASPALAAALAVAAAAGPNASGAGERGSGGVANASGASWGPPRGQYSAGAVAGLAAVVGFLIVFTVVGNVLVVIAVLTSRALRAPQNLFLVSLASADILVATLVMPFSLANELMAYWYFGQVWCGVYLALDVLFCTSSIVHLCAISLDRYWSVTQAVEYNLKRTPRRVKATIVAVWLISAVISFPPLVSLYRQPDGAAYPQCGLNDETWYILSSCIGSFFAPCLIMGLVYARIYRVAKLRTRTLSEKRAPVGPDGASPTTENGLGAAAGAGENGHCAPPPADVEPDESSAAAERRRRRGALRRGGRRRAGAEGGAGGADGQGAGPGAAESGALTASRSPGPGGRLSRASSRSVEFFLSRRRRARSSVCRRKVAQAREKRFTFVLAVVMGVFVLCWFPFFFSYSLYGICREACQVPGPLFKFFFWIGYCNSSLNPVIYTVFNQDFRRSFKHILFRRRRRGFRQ
Chain of Voltage-gated potassium channel subunit beta-2 (Rattus norvegicus) (P62483 whole entry, looked up): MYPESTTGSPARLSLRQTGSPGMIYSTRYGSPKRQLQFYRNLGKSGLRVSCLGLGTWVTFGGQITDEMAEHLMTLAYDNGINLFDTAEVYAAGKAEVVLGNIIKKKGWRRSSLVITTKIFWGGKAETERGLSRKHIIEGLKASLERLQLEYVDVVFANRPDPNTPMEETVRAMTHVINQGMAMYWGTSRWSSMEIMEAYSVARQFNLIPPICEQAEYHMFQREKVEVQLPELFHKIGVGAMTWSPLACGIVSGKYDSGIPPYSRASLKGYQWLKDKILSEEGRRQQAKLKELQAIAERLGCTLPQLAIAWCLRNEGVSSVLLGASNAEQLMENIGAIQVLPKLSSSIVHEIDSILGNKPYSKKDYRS

The first experiment addresses Voltage-gated potassium channel subunit beta-2 (Rattus norvegicus) (UniProt P62483). As to the kind of experiment: KvBeta positive modulators, primary screen, biochemical, NADPH fluorescence (AID 623;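 active = NADPH fluorescence slope more negative than the mean of all samples by about 3 SD, 99.7% confidence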;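 also: fluorescence intensity change per second fitted from 20 to 320 s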). The settings on record: Recombinant KvBeta, NADPH fluorescence decrease slope, 10 min; at 10 µM; hits give low values.
For the compound `CCOP(=O)(c1ccc(N(C)C)cc1)C(O)c1c(Cl)cccc1Cl` (stereo not given), the NADPH fluorescence slope was -3.5e-05.

For the compound `Cc1[nH]n(C(N)=S)c(=O)c1C(c1ccccc1)C(C#N)C#N` (stereo not given), the NADPH fluorescence slope was 5.1e-06.

In the case of `CCNc1ccc2c(Cl)cc(=O)oc2c1`, the NADPH fluorescence slope was -3e-05.

For the compound `Cc1ccnc(NS(=O)(=O)c2ccc(NC(=O)Cc3cccs3)cc2)n1`, the NADPH fluorescence slope was 6.5e-05.

As to `O=c1oc2ccccc2c(O)c1CN1CCCCC1`, the NADPH fluorescence slope is -6.8e-05.

`CCOCCn1c(CN2CCC(Cc3ccccc3)CC2)nc2c1c(=O)n(C)c(=O)n2C`: the NADPH fluorescence slope is -2.3e-05.

In the case of `NC(=O)c1cc(-c2ccccc2)nc(N2CCOCC2)n1`, the NADPH fluorescence slope is -4.3e-05.

Regarding `O=C(CN1C(=O)c2ccccc2S1(=O)=O)Nc1ccc(S(=O)(=O)N2CCCCCC2)cc1`, the NADPH fluorescence slope was -5.4e-05.

`COC(=O)C1=C(C)Nc2ncnn2C1c1ccc(C)o1` (stereo not given): the NADPH fluorescence slope was -8.1e-06.

With `CC1Cc2ccccc2N1C(=O)c1cnsn1` (stereo not given), the NADPH fluorescence slope was -0.000237.

Turning to `COc1ccc(C(=O)OCC(=O)NCc2ccco2)cc1OC`, the NADPH fluorescence slope is -7.7e-05.

For the compound `CCOC(=O)Cn1c(S(=O)(=O)Cc2ccccc2)nc2ccccc21`, the NADPH fluorescence slope is -1.4e-05.

In the case of `CCOC(=O)C1CCN(c2c(NC3CCCCCCC3)c(=O)c2=O)CC1`, the NADPH fluorescence slope was -4.2e-05.

On to `COc1ccc2c(c1)C1(Nc3ccccc3-c3nc4ccccc4n31)C(=O)N2` (stereo not given), for which the NADPH fluorescence slope is -4.6e-05.

As to `Cc1cccc(NC(=O)CC2NC3CCCCC3NC2=O)c1` (stereo not given), the NADPH fluorescence slope was -2.9e-05.

As to `COc1ccc(-c2nc(CCNC(=O)c3ccco3)cs2)cc1OC`, the NADPH fluorescence slope was -2.4e-05.

`CCN(CC)CCCNC1CCS(=O)(=O)C1` (stereo not given): the NADPH fluorescence slope was -6.6e-05.

As for `O=C(C1CCC(CNS(=O)(=O)c2cccc3cccnc23)CC1)N1CCCC1` (stereo not given), the NADPH fluorescence slope is -1.6e-05.

As to `CCCc1cc(Nc2cccc(OC)c2)n2ncnc2n1`, the NADPH fluorescence slope is -3e-05.

For `CC(=O)c1c(O)cc(C)n(Nc2nc(C)cc(C)n2)c1=O`, the NADPH fluorescence slope is -5.3e-05.

For the compound `CCOC(=O)C1CCN(C(=O)CN(Cc2ccccc2)S(C)(=O)=O)CC1`, the NADPH fluorescence slope was -5.7e-05.

Turning to `Cc1nc(C)c2c(c1C(F)(F)F)-c1ccccc1C2(F)F`, the NADPH fluorescence slope is -8.2e-06.

Consider `CCCC(=O)Nc1ccc(NC(=O)c2ccccc2OC)cn1`, for which the NADPH fluorescence slope is 7.2e-05.

`O=C(CCc1ccc(S(=O)(=O)N2CCOCC2)cc1)NCCc1ccccn1`: the NADPH fluorescence slope is 1.5e-05.

Regarding `COC(=O)c1sc(N)c(C(=O)OC)c1COC(=O)C1CC(=O)N(Cc2ccco2)C1` (stereo not given), the NADPH fluorescence slope was -4.3e-05.

Take `CCC12CN3CC(CC)(CN(C1)C3c1ccc(OC(C)C)cc1)C2=O` (stereo not given): the NADPH fluorescence slope was -0.000143.

With `Cc1ccccc1-c1nc(CN2CCC(C(=O)N3CCC(C(N)=O)CC3)CC2)c(C)o1`, the NADPH fluorescence slope is -3.8e-05.

On to `CC1(C(=O)NC2CCCCC2)CCC(=O)N1Cc1cccs1` (stereo not given), for which the NADPH fluorescence slope is -2.7e-05.

Take `CC(=O)Nc1cccc(NC(=O)C2CCCN2C(=O)Nc2ccc(C)cc2)c1` (stereo not given): the NADPH fluorescence slope is -4.3e-06.

In the case of `Cn1cccc1Cc1nnc(SCC(N)=O)n1-c1ccc(F)cc1`, the NADPH fluorescence slope was -3.1e-05.

For the compound `O=c1cc(CN2CCN(c3ccc(F)cc3)CC2)nc2sccn12`, the NADPH fluorescence slope was 2.3e-05.

For the compound `Cc1cc2ccccc2n1CCNC(=O)c1ccc(S(=O)(=O)N2CCOCC2)cc1`, the NADPH fluorescence slope was -1.9e-05.

`COc1cc(N=c2ssnc2Cl)cc(OC)c1`: the NADPH fluorescence slope was -8.9e-05.

For `COc1ccccc1C(=O)N1CCN(CCc2ccccc2)CC1`, the NADPH fluorescence slope was 1.9e-05.

For the compound `CCOc1cc(NC(=O)c2ccco2)c(OCC)cc1NC(=O)COc1ccccc1C`, the NADPH fluorescence slope is 3.9e-06.

Take `O=C(c1ccc(CNc2c(N3CCCC3)c(=O)c2=O)cc1)N1CCc2ccccc2C1`: the NADPH fluorescence slope is 2.4e-05.

Regarding `CCOC(=O)c1c(C)n(C)c2c(C)cc(O)c(OC(C)=O)c12`, the NADPH fluorescence slope is -7.1e-06.

In the case of `Cc1nnc(SC(=O)N2c3ccccc3Sc3ccccc32)s1`, the NADPH fluorescence slope is -1.7e-05.

For the compound `O=C(O)CCCc1nc(-c2ccccc2)no1`, the NADPH fluorescence slope is 1.4e-05.

With `Cc1ccc(S(=O)(=O)N2CCN(C(=O)CSc3nnnn3C)C2)cc1`, the NADPH fluorescence slope was 5.7e-06.

The next experiment has as its target Alpha-2C adrenergic receptor (Homo sapiens) (UniProt P18825). The experiment can be described thus: modulators of alpha2C/GIRK thallium flux, primary screen, cell-based, HEK293 alpha2C/GIRK1/2 (AID 624).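 Also: slope of fluorescence ratio to pre-addition baseline per second over 15 to 24 s.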 The note with it: thallium flux BTC fluorescence, at 10 µM, actives lie on both sides.
With `CCOP(=O)(c1ccc(N(C)C)cc1)C(O)c1c(Cl)cccc1Cl` (stereo not given), the slope was 0.00411.

Regarding `Cc1[nH]n(C(N)=S)c(=O)c1C(c1ccccc1)C(C#N)C#N` (stereo not given), the slope is 0.00522.

Take `CCNc1ccc2c(Cl)cc(=O)oc2c1`: the slope is 0.00496.

`Cc1ccnc(NS(=O)(=O)c2ccc(NC(=O)Cc3cccs3)cc2)n1`: the slope was 0.00546.

Turning to `O=c1oc2ccccc2c(O)c1CN1CCCCC1`, the slope was 0.00535.

With `CCOCCn1c(CN2CCC(Cc3ccccc3)CC2)nc2c1c(=O)n(C)c(=O)n2C`, the slope is 0.00435.

As to `NC(=O)c1cc(-c2ccccc2)nc(N2CCOCC2)n1`, the slope is 0.00656.

For the compound `O=C(CN1C(=O)c2ccccc2S1(=O)=O)Nc1ccc(S(=O)(=O)N2CCCCCC2)cc1`, the slope was 0.00568.

`COC(=O)C1=C(C)Nc2ncnn2C1c1ccc(C)o1` (stereo not given): the slope was 0.0055.

In the case of `CC1Cc2ccccc2N1C(=O)c1cnsn1` (stereo not given), the slope was 0.00637.

On to `COc1ccc(C(=O)OCC(=O)NCc2ccco2)cc1OC`, for which the slope was 0.00497.

Regarding `CCOC(=O)Cn1c(S(=O)(=O)Cc2ccccc2)nc2ccccc21`, the slope is 0.00594.

In the case of `CCOC(=O)C1CCN(c2c(NC3CCCCCCC3)c(=O)c2=O)CC1`, the slope was 0.00631.

Regarding `COc1ccc2c(c1)C1(Nc3ccccc3-c3nc4ccccc4n31)C(=O)N2` (stereo not given), the slope is 0.00486.

For `Cc1cccc(NC(=O)CC2NC3CCCCC3NC2=O)c1` (stereo not given), the slope is 0.00297.

On to `COc1ccc(-c2nc(CCNC(=O)c3ccco3)cs2)cc1OC`, for which the slope was 0.00779.

With `CCN(CC)CCCNC1CCS(=O)(=O)C1` (stereo not given), the slope was 0.00536.

For the compound `O=C(C1CCC(CNS(=O)(=O)c2cccc3cccnc23)CC1)N1CCCC1` (stereo not given), the slope was 0.00608.

Take `CCCc1cc(Nc2cccc(OC)c2)n2ncnc2n1`: the slope is 0.00589.

As to `CC(=O)c1c(O)cc(C)n(Nc2nc(C)cc(C)n2)c1=O`, the slope is 0.00406.

Turning to `CCOC(=O)C1CCN(C(=O)CN(Cc2ccccc2)S(C)(=O)=O)CC1`, the slope was 0.00496.

Turning to `Cc1nc(C)c2c(c1C(F)(F)F)-c1ccccc1C2(F)F`, the slope is 0.00655.

On to `CCCC(=O)Nc1ccc(NC(=O)c2ccccc2OC)cn1`, for which the slope is 0.00808.

For the compound `O=C(CCc1ccc(S(=O)(=O)N2CCOCC2)cc1)NCCc1ccccn1`, the slope was 0.00601.

Take `COC(=O)c1sc(N)c(C(=O)OC)c1COC(=O)C1CC(=O)N(Cc2ccco2)C1` (stereo not given): the slope was 0.00671.

On to `CCC12CN3CC(CC)(CN(C1)C3c1ccc(OC(C)C)cc1)C2=O` (stereo not given), for which the slope is 0.0058.

For the compound `Cc1ccccc1-c1nc(CN2CCC(C(=O)N3CCC(C(N)=O)CC3)CC2)c(C)o1`, the slope is 0.00557.

As to `CC1(C(=O)NC2CCCCC2)CCC(=O)N1Cc1cccs1` (stereo not given), the slope is 0.00547.

Regarding `CC(=O)Nc1cccc(NC(=O)C2CCCN2C(=O)Nc2ccc(C)cc2)c1` (stereo not given), the slope was 0.0061.

On to `Cn1cccc1Cc1nnc(SCC(N)=O)n1-c1ccc(F)cc1`, for which the slope was 0.00615.

Turning to `O=c1cc(CN2CCN(c3ccc(F)cc3)CC2)nc2sccn12`, the slope is 0.00346.

With `Cc1cc2ccccc2n1CCNC(=O)c1ccc(S(=O)(=O)N2CCOCC2)cc1`, the slope was 0.00522.

As to `COc1cc(N=c2ssnc2Cl)cc(OC)c1`, the slope was 0.0056.

`COc1ccccc1C(=O)N1CCN(CCc2ccccc2)CC1`: the slope is 0.00331.

With `CCOc1cc(NC(=O)c2ccco2)c(OCC)cc1NC(=O)COc1ccccc1C`, the slope was 0.00663.

As for `O=C(c1ccc(CNc2c(N3CCCC3)c(=O)c2=O)cc1)N1CCc2ccccc2C1`, the slope is 0.00541.

For `CCOC(=O)c1c(C)n(C)c2c(C)cc(O)c(OC(C)=O)c12`, the slope was 0.00417.

In the case of `Cc1nnc(SC(=O)N2c3ccccc3Sc3ccccc32)s1`, the slope was 0.00696.

Consider `O=C(O)CCCc1nc(-c2ccccc2)no1`, for which the slope was 0.00583.

For the compound `Cc1ccc(S(=O)(=O)N2CCN(C(=O)CSc3nnnn3C)C2)cc1`, the slope was 0.00463.
